We go through 20 compounds from PubChem BioAssay (NCATS).

Results filed as inconclusive are left out. Calls of active or inactive are those of the source. Unless noted, calls come from the whole dose curve; as a rule, active = well fitted curve in the direction sought with a large enough effect; inconclusive = small, poorly fitted or top-dose-only effect, or another doubt; inactive = no such curve, though single readings can be large; an effect the other way counts as inactive or inconclusive.

Test [1] can be described thus: qHTS to identify inhibitors of the type 1 interferon - major histocompatibility complex class I in skeletal muscle: primary screen against the NCATS Mechanism Interrogation Plate v5.0 (MIPE) Libary (AID 1347411). Note: nearly all actives have a fitted effect of over 65% in size. Note: potency is the fitted concentration of half-maximal effect. The method, boiled down:
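Cells were genome-edited human myoblasts carrying a HiBit tag on endogenous HLA-B. They were treated with IFN-beta (4.0 ng/ml) and titrated compounds (top 46 uM) for 24 hrs before lytic HiBiT detection.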

The target in test [2] is Calcium and integrin-binding protein 1 (Homo sapiens) (UniProt Q99828). Description: Confirmatory qHTS for Identification of Calcium Integrin Binding Protein 1 (CIB1) Competitor (AID 1508617). Note: potency is the fitted concentration of half-maximal effect; nearly all actives have a fitted effect of over 65% in size. The method, boiled down:
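Compounds at up to 114 uM final met 1 uM GST-tagged CIB1 for 15 min at room temperature (HEPES pH 7.4, 5 mM CaCl2). FITC-labelled alphaIIb peptide, 100 nM, added; polarization read after 15 min more.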
(In qHTS, concentration-response curves come from the screen itself.)

The target is the same in test [3]. Description: Primary qHTS for Identification of Calcium Integrin Binding Protein 1 (CIB1) Competitor (AID 1508620).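 Note: GST tagged CIB1 binding a fluorescein labelled alphaIIb integrin peptide tracer; top concentration of the series differs between compounds.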 In outline:
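CIB1-GST (1 uM final) and compound incubated 15 min at room temperature before adding FITC-alphaIIb peptide tracer (100 nM final). Competition for binding read by fluorescence polarization (ex 480, em 540) after another 15 min at room temperature.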

Test [4] is described as follows: qHTS to identify inhibitors of the type 1 interferon - major histocompatibility complex class I in skeletal muscle: primary screen against the NCATS Pharmaceutical Collection (AID 1347407).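 Note: luminescence of HiBiT knocked into endogenous HLA-B as interferon-induced MHC class I level.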 The method, boiled down: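 Cells were seeded with 4 ng/ml IFN-beta, incubated 1 h, then dosed with compounds over eight 1:5 steps up to 46 uM final. After 24 h at 37 C, HiBiT lytic reagent was added and luminescence read after 10 min lysis in the dark.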

Test [5] has as its target Protein phosphatase 1D (Homo sapiens) (UniProt O15297). The test is described as follows: RapidFire Mass Spectrometry qHTS Assay for Modulators of WT P53-Induced Phosphatase 1 (WIP1) (AID 1347424).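 Note: amount of dephosphorylated VEPPL-S-QETFS peptide product formed by WIP1; series mostly up to about 63 µM.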 In outline: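 10 nM WIP1 + cpd, 1 h RT; + 2 uM VEPPL-pS-QETFS, 5 min RT; stop 0.5% formic acid; labelled product standard 1 uM; RapidFire MS. Buffer 50 mM Tris pH 7.5, 30 mM MgCl2, 1 mM TCEP.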

The target is the same in test [6]. The test is described as follows: Rhodamine-PBP qHTS Assay for Modulators of WT P53-Induced Phosphatase 1 (WIP1) (AID 1347425). In outline:
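The read-out is the change in Rhodamine-PBP fluorescence (f1 - f0, ex 525/em 598 nm) as Pi is released, read each minute for 11 min. Final reaction: 5 nM WIP1, 10 uM phosphopeptide VEPPL-pS-QETFS, 10 uM Rh-PBP, 50 mM Tris-HCl pH 7.5, 30 mM MgCl2. Compound was preincubated with enzyme for 1 hour at room temperature.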

A short description of test [7]: Confirmatory qHTS for VERO E6 Cytotoxicity Assay: Counterscreen for SARS-CoV-2 CPE Assay (AID 1508605; calls by dose curve; note: series mostly up to about 20 µM; nearly all actives have a fitted effect of over 60% in size).
Test [8] can be described thus: Confirmatory qHTS for activators (rescue) of SARS-CoV-2 Cytopathic Effect (CPE) (AID 1508606; calls by dose curve; note: potency is the fitted concentration of half-maximal effect; nearly all actives have a fitted effect of over 70% in size).
The nature of test [9]: qHTS for inhibitors of adenylyl cyclases using a fission yeast platform: a pilot screen against the NCATS LOPAC library (AID 1347410). In outline:
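Growth medium went into the plates first, then compounds were pinned (final up to 57 µM), then CHP2027 yeast were added. Plates were incubated overnight (18 h) at 30C in the dark, and GFP was measured by laser scanning cytometry.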

Test [10] can be described thus: Validation qHTS assay for inhibitors of Activation Induced Cytidine Deaminase (AID): UDG Counterscreen signal (AID 1347427). In outline: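 Counterscreen read of UDG activity (2 U/mL, 4/3x) in the FRET deamination format with AID (1 uM, 4/3x), DJC20/DJC23 substrates (250 nM, 4x), 4 h at room temperature. NaOH stop, fluorescence at 560 ex/665 em.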
Test [11] has as its target Single-stranded DNA cytosine deaminase (Homo sapiens) (UniProt Q9GZX7). The test is described as follows: Validation qHTS assay for inhibitors of Activation Induced Cytidine Deaminase (AID): AID signal (AID 1347429). The method, boiled down: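 In this coupled qHTS, AID deaminates a FRET-labelled ssDNA substrate in the presence of UDG over 4 hr at room temperature. Compounds span up to 114 uM final.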

The nature of test [12]: Primary qHTS for inhibitors of La Crosse Virus (LACV) - induced cell death in SH-SY5Y cells (AID 1508616).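 Note: top concentration of the series differs between compounds; higher means more rescue of cells from virus-induced death.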 The method, boiled down: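 Readout was luminescence from ATPLite 1step added after a 6-day LACV infection (0.01 MOI) of SH-SY5Y cells that had received pin-transferred compound 24 hr after seeding.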
Test [13] deals with Calcium and integrin-binding protein 1 (Homo sapiens) (UniProt Q99828). Description: Validation qHTS for Identification of Calcium Integrin Binding protein 1 (CIB1) Competitor (AID 1508618). The method, boiled down:
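CIB1-GST (1 uM final) incubated 15 min at room temperature with compounds (up to 114 uM), then FITC-labelled alphaIIb peptide (100 nM) added. FP read (Ex 480/Em 540) after 15 min, pH 7.4 buffer containing 5 mM CaCl2.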

Calcium and integrin-binding protein 1 (Homo sapiens), sequence (Q99828 whole entry, looked up): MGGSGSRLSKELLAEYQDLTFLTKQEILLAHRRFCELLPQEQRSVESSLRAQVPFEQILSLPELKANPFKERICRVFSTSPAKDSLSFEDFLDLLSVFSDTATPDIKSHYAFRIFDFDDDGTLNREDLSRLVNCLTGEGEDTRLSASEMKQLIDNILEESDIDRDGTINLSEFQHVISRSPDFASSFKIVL
Protein phosphatase 1D (Homo sapiens), sequence (O15297 whole entry, looked up): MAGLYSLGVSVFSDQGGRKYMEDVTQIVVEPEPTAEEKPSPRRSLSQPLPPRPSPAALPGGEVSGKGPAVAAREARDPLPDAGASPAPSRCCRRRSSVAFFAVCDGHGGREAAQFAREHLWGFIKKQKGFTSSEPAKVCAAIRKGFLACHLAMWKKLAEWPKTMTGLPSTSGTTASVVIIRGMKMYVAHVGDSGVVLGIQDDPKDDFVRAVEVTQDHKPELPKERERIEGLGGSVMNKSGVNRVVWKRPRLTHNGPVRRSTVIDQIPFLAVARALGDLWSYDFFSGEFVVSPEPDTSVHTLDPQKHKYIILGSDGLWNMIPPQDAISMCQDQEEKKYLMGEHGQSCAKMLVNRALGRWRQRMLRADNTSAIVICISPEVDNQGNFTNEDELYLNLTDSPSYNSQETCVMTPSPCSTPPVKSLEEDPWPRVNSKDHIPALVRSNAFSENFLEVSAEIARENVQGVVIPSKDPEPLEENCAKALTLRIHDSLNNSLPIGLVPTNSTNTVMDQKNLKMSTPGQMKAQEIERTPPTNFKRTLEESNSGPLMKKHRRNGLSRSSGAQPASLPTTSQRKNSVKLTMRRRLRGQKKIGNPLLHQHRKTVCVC
Single-stranded DNA cytosine deaminase (Homo sapiens), sequence (Q9GZX7 whole entry, looked up): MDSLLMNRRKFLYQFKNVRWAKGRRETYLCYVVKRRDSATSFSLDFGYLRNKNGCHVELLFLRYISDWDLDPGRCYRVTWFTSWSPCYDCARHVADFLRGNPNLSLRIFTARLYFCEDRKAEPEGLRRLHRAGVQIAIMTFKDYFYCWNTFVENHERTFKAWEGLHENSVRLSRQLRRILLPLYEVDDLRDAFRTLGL

Turning to `CC1=C(O)C(=O)C=C2C1=CC=C1[C@@]2(C)CC[C@@]2(C)[C@@H]3C[C@](C)(C(=O)O)CC[C@]3(C)CC[C@]12C`, the Potency in test [1] was 829 nM (active); in [2], 22400 nM (active).
For the compound `Cc1[nH]nc2ccc(-c3cncc(OC[C@@H](N)Cc4c[nH]c5ccccc45)c3)cc12`, in test [1], the Potency is 2620 nM (active). In test [3], the result was inactive.
With `O=[N+]([O-])c1c(Cl)c(Cl)cc(Cl)c1Cl`, the result in test [4], in test [6] and in [3] was inactive. In addition, in test [5], the Potency result was “inactive”.
For `COc1ccc(C(c2ccc(OC)cc2)C(Cl)(Cl)Cl)cc1`, the compound was classed as inactive in test [4], in [6] and in test [3]. For the same compound, the Potency result in test [5] is “inactive”.
Consider `CC(C)[C@H]1C(=O)N[C@H](CO)Cc2c[nH]c3cccc(c23)N1C`, for which the Potency result in test [1] and in [7] was “inactive” each time. In addition, in [8], the Potency was 1390 nM (active). The result in test [3] was inactive.
Turning to `CN[C@@H]1C[C@@H](c2ccc(Cl)c(Cl)c2)c2ccccc21`, the compound was called inactive in [9], in test [10], in test [11], in test [12] and in test [13].
For `O=C(Nc1ccccc1-c1ccc(Cl)cc1)c1cccnc1Cl`, the compound was classed as inactive in test [4], in [6] and in test [3]. The Potency entry in test [5] was “inactive”.
In the case of `CS(=O)(=O)c1ccc(C(=O)C2C(=O)CCCC2=O)c([N+](=O)[O-])c1`, the compound was called inactive in test [4] and in test [12].
`CC(O)CN1CCN(CC(=O)[O-])CCN(CC(=O)[O-])CCN(CC(=O)[O-])CC1.[Gd+3]` (centres undefined): the result in [4], in test [6] and in test [3] was inactive. Also, the Potency entry in test [5] was “inactive”.
Take `O=C(O)c1cc(Oc2ccc(C(F)(F)F)cc2Cl)ccc1[N+](=O)[O-]`: the result in test [4], in [6], in [12] and in test [3] was inactive.
As to `CC(C)(O)C(=O)Nc1ccc([N+](=O)[O-])c(C(F)(F)F)c1`, the Potency result in test [1] is “inactive”.
As for `ClC1=C(Cl)[C@]2(Cl)[C@@H]3[C@@H]4C[C@@H]([C@H]5O[C@@H]45)[C@@H]3[C@@]1(Cl)C2(Cl)Cl`, the call in [4], in [6] and in test [3] was inactive.
On to `C=CCC1=C(C)C(OC(=O)C2C(C=C(C)C)C2(C)C)CC1=O` (centres undefined), for which the outcome in [4], in test [6], in [12] and in test [3] was inactive. Further, the Potency entry in [5] is “inactive”.
On to `c1ccc(CCCN2CCN(CCOC(c3ccccc3)c3ccccc3)CC2)cc1`, for which the compound was classed as inactive in test [9], in test [10], in [11], in test [13] and in [3].
Turning to `COc1ccc(N(C(=O)Oc2c(C)cccc2C)c2ccnc(Nc3ccc(N4CCN(C)CC4)cc3)n2)c(OC)c1`, in test [1], the Potency entry is “inactive”. For the same compound, the result in test [3] was inactive.
As for `O=[N+]([O-])c1c2ccccc2cc2ccccc12`, the compound was classed as inactive in [4] and in test [3]. For the same compound, in test [5], the Potency result is “inactive”.
On to `CSCC[C@@H](NC(=O)[C@@H](Cc1ccccc1)NC(=O)CNC(=O)CNC(=O)[C@@H](N)Cc1ccc(O)cc1)C(=O)O`, for which the Potency entry in test [1] was “inactive”. Further, in [3], the result was inactive.
As to `CC1(C)CC/C(=C/c2ccc(Cl)cc2)C1(O)Cn1cncn1` (centres undefined), the compound was classed as inactive in test [4], in [6] and in [3]. Moreover, the Potency entry in test [5] is “inactive”.
Consider `COCCOCCO`, for which the compound was classed as inactive in test [4], in [6], in test [12] and in test [3]. The Potency entry in test [5] is “inactive”.
For `CCOP(=O)(NC(C)C)Oc1ccc(SC)c(C)c1` (centres undefined), the compound was classed as inactive in test [4], in test [6] and in test [3]. Besides, the Potency entry in [5] is “inactive”.
